Experimental data: PubChem BioAssay (NCATS)
“And” between values parts separate entries of the source, which are not always exact repeats. Equal entries are not always repeated. Inconclusive results are not listed. A call without a number means that no potency is given here. The source made the active and inactive calls. Unless noted, calls follow the shape of the dose curve; as a rule, active = well fitted curve in the direction sought with a large enough effect; inconclusive = small, poorly fitted or top-dose-only effect, or another doubt; inactive = no such curve, though single readings can be large; an effect the other way counts as inactive or inconclusive.

Tests used:
[1] = target: Alpha-galactosidase A (Homo sapiens) (UniProt P06280); assay: Counterscreen for Glucocerebrosidase Inhibitors: qHTS Assay for Human alpha-Galactosidase at pH 4.5 (AID 992)
Summary of the method: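 Concentration-response curves (0.7 nM to 77 uM final) were modeled with the Hill equation to give AC50. Reactions: 2 nM enzyme, 80 uM fluorogenic alpha-galactoside, pH 4.5 citric acid buffer, 20 min, room temperature.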

[2] = Validation of Assay for Modulators of Lamin A Splicing (AID 1459; active = well fitted curve in the direction sought with a large enough effect in the signal ratio; the % refers to the signal ratio;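 also: cells exposed to compound for two days before reading; ratio rise marks activators and ratio drop marks inhibitors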)
Summary of the method: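 Splicing correction is reported by an EGFP-containing lamin A minigene in stably transfected S3 HeLa cells, while DsRed2 controls for viability and nonspecific signal. Cells are exposed to compounds for 48 hrs before the GFP over RFP ratio is taken.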

[3] = target: DNA repair nuclease/redox regulator APEX1 (Homo sapiens) (UniProt P27695); assay: qHTS Validation Assay for Inhibitors of the Human Apurinic/apyrimidinic Endonuclease 1 (APE1) (AID 1705; also: potency is read from the fitted curve at half-maximal effect;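 as to activity change, negative = inhibition: TAMRA fluorescence gain over two minutes as APE1 cuts a quenched THF abasic duplex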)
Summary of the method: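 Endonuclease activity of human APE1 is followed as dequenching when the enzyme incises a tetrahydrofuran abasic site in a short duplex labelled 5'-TAMRA/3'-BHQ-2 (50 nM final), after 15 min enzyme–compound preincubation at room temperature.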

[4] = Counterscreen for APE1 Inhibitors: Fluorescent Dye Displacement Validation Assay (AID 1707)
Summary of the method: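 Assay buffer: Tris-HCl pH7.5 with 50mM NaCl, 2 mM MgCl2, 0.01% Tween-20. Dye 250 nM, duplex 50 nM final. Readout: decrease in ThO endpoint fluorescence, 480 nm excitation, 540 nm emission.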

[5] = target: Endonuclease 4 (Escherichia coli (strain K12)) (UniProt P0A6C1); assay: Counterscreen for APE1 Inhibitors: qHTS Validation Assay for Inhibitors of Endonuclease IV (AID 1708); also: potency is read from the fitted curve at half-maximal effect
Summary of the method: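 E. coli EndoIV at 2 nM final, preincubated 15 min at room temperature with compound, then 50 nM TAMRA/BHQ-2 THF abasic-site duplex added. Buffer: 50 mM Tris-HCl pH 7.5, 50 mM NaCl, 2 mM MgCl2, 1 mM DTT, 0.01% Tween-20. Kinetic fluorescence increase, third minus first read.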

[6] = qHTS for differential inhibitors of proliferation of Plasmodium falciparum line 7G8 (AID 1815);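 also: parasite growth measured after three days of incubation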; also: potency is read from the fitted curve at half-maximal effect
[7] = qHTS for differential inhibitors of proliferation of Plasmodium falciparum line GB4 (AID 1816); settings: Potency: Plasmodium falciparum GB4 proliferation inhibition;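 also: parasite growth measured after 72 h incubation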; also: potency is read from the fitted curve at half-maximal effect
[8] = qHTS for differential inhibitors of proliferation of Plasmodium falciparum line 3D7 (AID 1876); also: potency is read from the fitted curve at half-maximal effect
[9] = qHTS for differential inhibitors of proliferation of Plasmodium falciparum line D10 (AID 1877);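 also: parasites grown with compound for 72 h before DNA staining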; also: potency is read from the fitted curve at half-maximal effect
[10] = qHTS for differential inhibitors of proliferation of Plasmodium falciparum line Dd2 (AID 1882); settings: Potency: Plasmodium falciparum Dd2 proliferation inhibition; also: nearly all actives have a fitted effect of over 65% in size; also: potency is read from the fitted curve at half-maximal effect
Summary of the method: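 Dd2-infected erythrocytes (0.3% parasitemia, 2.5% hematocrit final) incubated with compound 72 h at 37 C, 5% CO2; lysed with saponin/Triton buffer containing SYBR Green I, incubated overnight in the dark, then read by fluorescence (485/535 nm). Normalized to 0.29 uM artemisinin and DMSO.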

[11] = qHTS for differential inhibitors of proliferation of Plasmodium falciparum line W2 (AID 1883); settings: Potency: Plasmodium falciparum W2 proliferation inhibition;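 also: parasites grown with compound for 72 h before lysis and staining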; also: potency is read from the fitted curve at half-maximal effect
[12] = qHTS for differential inhibitors of proliferation of Plasmodium falciparum line HB3 (AID 1886); settings: Potency: Plasmodium falciparum HB3 proliferation inhibition;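 also: parasites grown with compound for 72 h before SYBR Green readout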; also: potency is read from the fitted curve at half-maximal effect
[13] = qHTS Assay for Lipid Storage Modulators (AID 1519; calls by dose curve); settings: Drosophila S3 cells, BODIPY lipid droplet/cell ratio, laser cytometry, cells loaded with oleic acid
Summary of the method: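 Cells seeded at 5,000 per well were treated with compounds over a concentration series and loaded with oleic acid (400 uM, as added). Lipid droplet fluorescence (488 nm excitation, 500-530 nm channel) was read by laser-scanning cytometry and normalized to 20 uM Triacsin C.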

[14] = target: alpha-glucosidase (Oryza sativa, rice) (UniProt Q653V4); assay: Counterscreen for Glucocerebrosidase Inhibitors: qHTS Assay for Rice alpha-Glucosidase at pH 5.0 (AID 997)
Summary of the method: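 Rice alpha-glucosidase (4 nM final) with 400 uM 4-methylumbelliferyl-alpha-D-glucopyranoside in citrate buffer pH 5.0, 20 min at room temperature, stopped at pH 10; fluorescence 365/440 nm, compounds 0.7 nM–77 uM, AC50 from Hill fits.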

[15] = measured here: cell count channel max response
[16] = measured here: lipid channel max response

Sequence of Alpha-galactosidase A (Homo sapiens) (P06280 whole entry, looked up): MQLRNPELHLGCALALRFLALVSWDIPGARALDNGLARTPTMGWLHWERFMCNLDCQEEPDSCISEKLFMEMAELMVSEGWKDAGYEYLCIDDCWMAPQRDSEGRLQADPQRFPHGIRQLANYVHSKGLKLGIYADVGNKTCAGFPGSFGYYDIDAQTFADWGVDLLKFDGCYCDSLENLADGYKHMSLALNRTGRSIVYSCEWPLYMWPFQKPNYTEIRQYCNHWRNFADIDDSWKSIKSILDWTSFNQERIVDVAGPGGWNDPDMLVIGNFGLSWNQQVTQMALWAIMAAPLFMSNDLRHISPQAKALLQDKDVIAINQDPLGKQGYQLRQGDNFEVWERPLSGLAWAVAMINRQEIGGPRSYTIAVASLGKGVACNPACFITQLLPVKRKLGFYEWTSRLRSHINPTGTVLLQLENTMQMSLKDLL
Sequence of DNA repair nuclease/redox regulator APEX1 (Homo sapiens) (P27695 whole entry, looked up): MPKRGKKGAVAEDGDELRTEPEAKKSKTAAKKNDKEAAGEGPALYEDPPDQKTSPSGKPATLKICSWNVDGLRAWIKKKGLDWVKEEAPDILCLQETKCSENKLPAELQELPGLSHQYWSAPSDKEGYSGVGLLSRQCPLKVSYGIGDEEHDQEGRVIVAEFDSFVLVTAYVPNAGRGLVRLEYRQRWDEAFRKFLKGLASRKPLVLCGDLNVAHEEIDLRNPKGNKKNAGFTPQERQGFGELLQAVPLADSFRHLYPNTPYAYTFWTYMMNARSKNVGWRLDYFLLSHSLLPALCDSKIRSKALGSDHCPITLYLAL

Question: What does the source list for `CCOC(=O)C(C)(C)Oc1ccc(Cl)cc1`?
Answer: outcome [1]: inactive; outcome [2]: inactive; Potency [3]: inactive; Potency [4]: inactive; Potency [5]: inactive; Potency [6]: inactive; Potency [7]: inactive; Potency [8]: inactive; Potency [9]: inactive; Potency [10]: inactive; Potency [11]: inactive; Potency [12]: inactive

Question: For `O=C(c1ccc(F)cc1)C1CCN(CCn2c(=O)[nH]c3ccccc3c2=O)CC1`, which outcome [1] is on record?
Answer: inactive

Question: And the outcome [2]?
Answer: inactive

Question: And the activity change, negative = inhibition ([13]; at 57.5 µM (top of the series))?
Answer: 3.6% (inactive) and 3.32% (inactive)

Question: What about the max response [13, 15] of the same molecule?
Answer: 11.4% and 58.6%

Question: What about the max response [13, 16] of the same molecule?
Answer: 27.6% and 62%

Question: What about the Potency [3] of the same molecule?
Answer: inactive

Question: What about the Potency [4] of the same molecule?
Answer: inactive

Question: And the Potency [5]?
Answer: inactive

Question: What about the Potency [6] of the same molecule?
Answer: 3160 nM (active)

Question: What about the Potency [7] of the same molecule?
Answer: 5620 nM (active)

Question: What about the Potency [8] of the same molecule?
Answer: 7080 nM (active)

Question: What about the Potency [9] of the same molecule?
Answer: 3980 nM (active)

Question: And the Potency [10]?
Answer: 6310 nM (active)

Question: And the Potency [11]?
Answer: 1580 nM (active)

Question: And the Potency [12]?
Answer: 3980 nM (active)

Question: With `O=C1c2c(O)ccc(O)c2C(=O)c2c(NCCNCCO)ccc(NCCNCCO)c21` as the molecule, how does the outcome [1] read?
Answer: inactive

Question: What about the outcome [14] of the same molecule?
Answer: inactive

Question: And the activity change, negative = inhibition ([13]; at 25.7 µM (top of the series))?
Answer: 0.282% (inactive)

Question: What about the activity change, negative = inhibition ([13]; at 57.5 µM (top of the series)) of the same molecule?
Answer: -5.29% (inactive)

Question: What about the max response [13, 15] of the same molecule?
Answer: -20.6% and -20.2%

Question: And the max response [13, 16]?
Answer: -20.7% and -20.9%

Question: What about the Potency [3] of the same molecule?
Answer: 2000 nM (active)

Question: And the Potency [4]?
Answer: inactive

Question: What about the Potency [5] of the same molecule?
Answer: 2000 nM (active)

Question: And the Potency [6]?
Answer: 1120 nM (active)

Question: What about the Potency [7] of the same molecule?
Answer: 1410 nM (active)

Question: And the Potency [8]?
Answer: 398 nM (active)

Question: And the Potency [9]?
Answer: 1580 nM (active)

Question: And the Potency [10]?
Answer: 891 nM (active)

Question: What about the Potency [12] of the same molecule?
Answer: 708 nM (active)

Question: What does the source list for `COc1ccccc1OCC(O)CN1CCN(CC(=O)Nc2c(C)cccc2C)CC1` (centres undefined)?
Answer: outcome [2]: inactive; activity change, negative = inhibition ([13]; at 57.5 µM (top of the series)): 13.2% (inactive); max response [13, 15]: 8.98%; max response [13, 16]: 24.1%; Potency [3]: inactive; Potency [4]: inactive; Potency [5]: inactive; Potency [8]: inactive; Potency [9]: inactive; Potency [10]: inactive; Potency [12]: inactive
